PubChem BioAssay (NCATS)
Inconclusive results are not listed. Activity calls are given as the source filed them. The call rests on the fitted dose curve; in most records, active means well fitted cell-killing curve with a large enough effect; inconclusive means small, poorly fitted or top-dose-only effect, or effect the other way; inactive means no such curve, though single readings can be large or run the other way.

assay: Quantitative highthroughput screen to assess conditional lethalithy of SEM cells grown in RPMI1640 with unreated serum (RPMI+s) (AID 1963883); conditions: SEM B-ALL cells, CellTiter-Glo viability, 48 h; series mostly up to 45.8 µM; viability: at the top concentration; further: nearly all actives have a fitted effect of over 35% in size
From the text: Assay Provider: Jason Cantor Ph.D.
Department of Biochemistry
University of Wisconsin-Madison, Madison, WI, USA
Chemical screening studies have identified drug sensitivities across hundreds of cancer cell lines but most putative therapeutics fail to translate. Discovery and development of drug candidates in models that more accurately reflect nutrient levels in human blood is a major challenge. Here we performed high-throughput screens in conventional versus Human Plasma-Like Medium (HPLM) to identify compounds that were "missed" when screening using the artificial culture condition. Sets of conditional anticancer compounds spanned phases of clinical development and included non-oncology drugs were assessed. […] We also traced conditional phenotypes for several chemotherapeutics to availability of HPLM-specific metabolites and confirmed others for compounds whose reported targets are encoded by nonessential genes. Our findings establish generalizable strategies for exploiting conditional lethality in HPLM to reveal therapeutic candidates and mechanisms of action in cancer cells.
Described herein are the results of each viability screens against three cell lines: NOMO1 (an acute myeloid leukemia cell line); P12-Ichikawa (a T-cell acute lymphoblastic leukemia); and SEM (a B-cell ALL). Each assay was screened using 3 different cell culture media: homemade human plasma-Like medium with 10% dialyzed fetal bovine serum (HPLM+ds); RPMI1640 with 10% untreated FBS and 5mM glucose (RPMI+s); and RPMI1640 with 10% dialyzed fetal bovine serum and 5 mM glucose (RPMI+ds).
PROTOCOL TABLE (as described by Inglese J, Shamu CE and Guy RK. 2007)
SEQUENCE No. (e.g., 1, 2, 3, etc.); […] (e.g., Cells, Incubation, Reagent, etc.); VALUE and DESCRIPTION.
1; Cells; 5 uL; white, solid bottom 1536-well Greiner assay plate.
2; Compounds; 23 nL; Kalypsis pin tool (Wako USA) equipped with a 1536-well pin head to transfer to the assay plates.
3; Incubation; 48 hours; 37C incubation.
4; Reagent; 3 uL; CellTiter Glo (Promega).
5; Incubation; 5 min, room temperature
6; Detection; Luminescence, Viewlux PerkinElmer.
NOTES (numbers refer to Sequence numbers above)
1. Briefly, 5 ul of cell reagent was dispensed using a Multidrop Combi Dispenser. The NOMO1 and SEM cells were plated at 500 cells/well and the P12-Ichikawa line at 1000 cells/well.
2. After seeding the cells, 23 nL of MIPE 4.1 library compounds (in DMSO) were added to each plate using a Kalypsys 1536 Pintool dispenser. Bortezomib at final concentration of […] and DMSO were added to each plate as positive and negative controls respectively. For each screen, MIPE 4.1 compounds were added over an eleven-point concentration range […] in 3-fold dilutions.
3. Each plate was covered with a stainless steel gasketed lid to prevent evaporation and incubated for 48 hour at 37C, 95% relative humidity, and 5% CO2.
4-5. Three microliter CellTilter-GloTM luminescent substrate mix (Promega) reagent was added to the assay plate and incubated at room temperature for 5 min.
6. The luminescence signal was measured using a ViewLux (PerkinElmer) multiplate reader with a 2 second exposure time per plate. Data for each compound were normalized as percent viability such that measurements for DMSO and the empty well controls in each plate were defined as 100% and 0%, respectively.
Potency means the concentration at half of the fitted maximal effect.

Row | SMILES | viability | Potency
1 | COc1ccc(-c2coc3cc(O)ccc3c2=O)cc1 | 128% (inactive) | –
2 | CN1C2CCC1CC(OC(=O)C(CO)c1ccccc1)C2 (stereo not given) | 97% (inactive) | –
3 | COc1cc2nc(-c3cc(F)ccc3O)nc(N[C@@H]3CNC[C@@H]3C(C)(C)O)c2cc1OC | – | 0.469 µM (active)
4 | Clc1cccc(-n2nnnc2NCc2ccccc2Oc2ccccn2)c1Cl | 78.6% (inactive) | –
5 | NS(=O)(=O)c1cc2c(cc1Cl)NCNS2(=O)=O | 104% (inactive) | –
6 | Clc1ccc2c(c1)C(N1CCNCC1)=Nc1ccccc1O2 | 101% (inactive) | –
7 | COc1cc(-c2nn(C3CCC(N4CCN(C(C)=O)CC4)CC3)c3ncnc(N)c23)ccc1NC(=O)c1cc2ccccc2n1C (stereo not given) | 83.9% (inactive) | –
8 | CC1=C(C(=O)Nc2cc3cn[nH]c3cc2F)C(c2ccc(Cl)cc2F)N=C(c2ccnc(Cl)c2)N1 (stereo not given) | – | 18.7 µM (active)
9 | CCCCCCCCCCCC1=C(O)C(=O)C=C(O)C1=O | 103% (inactive) | –
10 | CC(=O)OCC(=O)[C@@]12N=C(C)O[C@H]1C[C@H]1[C@@H]3CCC4=CC(=O)C=C[C@]4(C)[C@@H]3[C@@H](O)C[C@@]12C | – | 23.5 µM (active)
11 | COc1ccc(C2Sc3ccccc3N(CCN(C)C)C(=O)C2OC(C)=O)cc1 (stereo not given) | 71.2% (inactive) | –
12 | CC1(C)NC(=O)N(c2ccc([N+](=O)[O-])c(C(F)(F)F)c2)C1=O | 100% (inactive) | –
13 | CC(=O)OCC(CCn1cnc2cnc(N)nc21)COC(C)=O | 106% (inactive) | –
14 | COc1nc(-c2ccc3c(c2)OCO3)n(-c2ccc(NC(=O)CSc3ccccc3)cc2)n1 | 89.9% (inactive) | –
15 | CN[C@H](CC(C)C)C(=O)N[C@H]1C(=O)N[C@@H](CC(N)=O)C(=O)N[C@@H]2C(=O)N[C@H]3C(=O)N[C@H](C(=O)N[C@H](C(=O)O)c4cc(O)cc(O)c4-c4cc3ccc4O)[C@H](O)c3ccc(c(Cl)c3)Oc3cc2cc(c3O[C@@H]2O[C@H](CO)[C@@H](O)[C@H](O)[C@@H]2O[C@H]2C[C@](C)(N)[C@H](O)[C@H](C)O2)Oc2ccc(cc2Cl)[C@H]1O | 101% (inactive) | –
16 | Cc1c(CCOc2ccc(C(=O)O)cc2)c2cc(Cl)ccc2n1C(c1ccccc1)c1ccccc1 | 94.8% (inactive) | –
17 | Oc1ccc(C=Cc2cc(O)cc(O)c2)cc1 | – | 11.8 µM (active)
18 | CCC(C)n1ncn(-c2ccc(N3CCN(c4ccc(OC[C@H]5CO[C@](Cn6cncn6)(c6ccc(Cl)cc6Cl)O5)cc4)CC3)cc2)c1=O (stereo not given in full) | 102% (inactive) | –
19 | CNC1[C@H](O)C(O[C@@H]2C(O)C(O[C@H]3O[C@H]([C@@H](C)NC)CC[C@H]3N)[C@@H](N)C[C@H]2N)OC[C@]1(C)O (stereo not given in full) | 109% (inactive) | –
20 | C=CC(=O)Nc1cccc(Oc2nc(Nc3ccc(N4CCN(C)CC4)cc3)ncc2Cl)c1 | – | 0.833 µM (active)

Row | SMILES | viability | Potency
21 | CN(C)c1cc(NC(=O)CNC(C)(C)C)c(O)c2c1C[C@@H]1C[C@H]3[C@H](N(C)C)C(=O)C(C(N)=O)=C(O)[C@@]3(O)C(=O)C1=C2O | 77.7% (inactive) | –
22 | NC(N)=Nc1nc(CSCCC(N)=NS(N)(=O)=O)cs1 | 95% (inactive) | –
23 | CN(C)CCc1c[nH]c2ccc(Cn3cncn3)cc12 | – | 0.132 µM (active)
24 | COc1ccc(CCC(=O)Nc2nc3ccc(Cl)cc3s2)cc1OC | 93.1% (inactive) | –
25 | Nc1nc(F)nc2c1ncn2[C@@H]1O[C@H](CO)[C@@H](O)[C@@H]1O | – | 0.105 µM (active)
26 | Cc1cccc(C=NNc2cc(N3CCOCC3)nc(OCCc3ccccn3)n2)c1 | – | 11.8 µM (active)
27 | CC(C)[C@H](CO)Nc1nc(Nc2cccc(Cl)c2)c2ncn(C(C)C)c2n1 | – | 0.372 µM (active)
28 | Cc1ccccc1C(C(=O)NC1CCCCC1)N(C(=O)Cn1ccnc1C)c1cccc(F)c1 (stereo not given) | 95.2% (inactive) | –
29 | CCOC(=O)C(C)(C)Oc1ccc(Cl)cc1 | 93% (inactive) | –
30 | C=CCn1c(=O)c2cnc(Nc3ccc(N4CCN(C)CC4)cc3)nc2n1-c1cccc(C(C)(C)O)n1 | – | 0.418 µM (active)
31 | O=C(O)C=Cc1ccc(O)c(O)c1 | – | 13.2 µM (active)
32 | O=c1cc(CN2CCOCC2)occ1OCCCCCSc1ccnc2cc(C(F)(F)F)ccc12 | 84.3% (inactive) | –
33 | CCc1cc(C(C)=NOCc2ccc(C3CCCCC3)c(C(F)(F)F)c2)ccc1CN1CC(C(=O)O)C1 | – | 13.2 µM (active)
34 | COc1cc(C(C)=O)ccc1OCCCN1CCC(c2noc3cc(F)ccc23)CC1 | 79.3% (inactive) | –
35 | Cn1c(=O)n(-c2ccc(C(C)(C)C#N)cc2)c2c3cc(-c4cnc5ccccc5c4)ccc3ncc21 | – | 0.166 µM (active)
36 | CC1(C)CCC[C@@]2(C)[C@@H]1CC[C@@]1(C)OC(=O)C[C@H]21 | 107% (inactive) | –
37 | CCOC(=O)[C@H](CCc1ccccc1)N[C@@H](C)C(=O)N1[C@@H](C(=O)O)C[C@H]2CCC[C@@H]21 | – | 20.9 µM (active)
38 | O=c1[nH]c(=O)n(C2CCCO2)cc1F (stereo not given) | 90.7% [at 92.2 µM] (inactive) | –
39 | C[C@]12C=CC(=O)C=C1CC[C@@H]1[C@@H]2C(=O)C[C@@]2(C)[C@H]1CC[C@]2(O)C(=O)CO | 93.8% [at 23.2 µM] (inactive) | –
40 | NC(=O)c1noc([C@H](CCCC2CCCCC2)CC(=O)NO)n1 | – | 16.6 µM (active)
